# Where “and” joins values, the source holds several entries; their conditions need not be identical. Identical values can stand only once. Out of some 18,000 compounds screened, about 1,200 (6.7%) were called active. About 16% were inconclusive and are not listed. The call rests on the fitted dose curve; tested in HEK293 cells. The sample as a whole holds a higher share of actives than the screen did. The source holds several records for some structures; these can differ, active in one and inactive in another. Bridge positions count the residues as written; N and C are the ends. Peptide text beside a SMILES is read from it.
# Experiment: qHTS for Inhibitors of binding or entry into cells for Marburg Virus
# Settings: Marburg virus pseudotype entry/binding inhibition, cell-based; series mostly up to 49.2 µM; activity change, negative = inhibition: at the top concentration
# On the % scale 0 is the no-effect control and ±100 the full control effect; potency means the concentration at half of the fitted maximal effect.
Compound,"activity change, negative = inhibition",Potency
COC1CC(OC2CC[C@@]3(C=O)C4CC[C@]5(C)C(C6=CC(=O)OC6)CC[C@@]5(O)C4CC[C@]3(O)C2)OC(C)C1O (stereo not given in full),,0.251 µM (active)
Oc1c(Cl)cc(Cl)c(Cl)c1Cc1c(O)c(Cl)cc(Cl)c1Cl,,15.8 µM (active)
CCC(=O)C[C@@H](NC(=O)OC)c1ccccc1,-1.71% [at 8.59 µM] (inactive),
COc1ccc(-c2nc3c(c4c2C[C@H](c2ccccc2)OC4)CN(C(=O)C2CC2)CC3)c(C)c1,-29.5% [at 8.59 µM] (inactive) and -8.72% [at 8.59 µM] (inactive),
COc1ccc(Nc2ncnc3ccc(OC)cc23)cc1,15.2% (inactive),
COc1ccc(C[C@H](N)C(=O)N[C@@H]2[C@H](O)[C@H](n3cnc4c(N(C)C)ncnc43)O[C@@H]2CO)cc1,,2.24 µM (active)
FC(F)(F)c1ccc(-c2nn3ncccc3c2-c2ccnc(Nc3ccc4c(c3)OCCO4)n2)cc1,-23.2% (inactive),
H-EHIPA-OH,6.8% (inactive),
COC(=O)c1cc(C(=O)OC)n2ccc3cc(OC)c(OC)cc3c12,51.8% [at 8.59 µM] (inactive),
COC(=O)[C@@]1(C=C[C@@H](C)[C@H](OC)c2ccccc2Br)[C@@H]2Oc3ccccc3[C@@H]21,4.01% [at 8.59 µM] (inactive),
CC(C)(O)CCC(O)[C@@](C)(O)C1CC[C@]2(O)C3=CC(=O)C4CC(O)C(O)C[C@]4(C)C3CC[C@]12C (stereo not given in full),7.71% (inactive),
CC[C@@]12C=C(/C=C/c3ccccc3)[C@](CC)(C1)[C@H](c1ccccc1)CC2=O,-11% (inactive),
COc1cc(OC)c2c(c1Cl)OC1(C2=O)C(O)=CC(=O)CC1C (stereo not given),-5.71% (inactive),
O=S1(=O)CCSCCN1Cc1ccccc1F,20.8% (inactive),
C=CCOC(=O)C(=C)C,9.41% (inactive),
COc1ccc2[nH]cc(CCNCc3ccc(Br)cc3)c2c1,,15.8 µM (active)
NC[C@@H]1O[C@H](O[C@@H]2[C@H](O[C@@H]3O[C@H](CO)[C@@H](COC[C@H]4O[C@@H](CN)[C@@H](O)[C@@H](O)[C@@H]4N)[C@@H]3O)[C@@H](O)[C@@H](N)C[C@H]2N)[C@@H](N)[C@H](O)[C@@H]1O,2.02% [at 17.8 µM] (inactive),
CC(C)[C@H]1CC[C@@H](C)C[C@H]1O,-12.9% (inactive),
O=C(OCCN1CCOCC1)C1(c2ccccc2)CCCCC1,,inactive and 31.6 µM (active)
CCCCN1CC(COc2ccccc2)Oc2cccc(F)c2S1(=O)=O (stereo not given),21.2% (inactive),
Fc1ccc(Cl)cc1-c1nc(Nc2ccncc2)c2nccnc2n1,-20.9% (inactive),
COc1cc2c(cc1OC)[C@@H]1O[C@](CCCCN3C(=O)c4ccccc4C3=O)(C2)Oc2c1c(=O)oc1ccc(F)cc21,2.42% [at 8.59 µM] (inactive),
CC[C@H](C)[C@H](NC(=O)[C@@H](N)CCC(=O)O)C(=O)N[C@@H](CC(C)C)C(=O)N[C@@H](CC(=O)O)C(=O)N[C@H](C(=O)N1CCC[C@H]1C(=O)N[C@@H](CO)C(=O)N[C@H](C(=O)O)[C@@H](C)O)C(C)C,-3.43% (inactive),
C=C(C(C)=O)C(O)c1ccc([N+](=O)[O-])cc1 (stereo not given),-9.42% (inactive),
CCCCC/C=C\C[C@H](O)/C=C/C=C/C=C/[C@@H](O)CCCC(=O)O,2.42% (inactive),

Compound,"activity change, negative = inhibition",Potency
CO/N=C(/C(=O)N[C@@H]1C(=O)N2C(C(=O)O)=C(Cn3nnc(C)n3)CS[C@H]12)c1csc(N)n1,13% (inactive),
N#Cc1ccc2c(c1)C[C@]1(CCCCN3C(=O)c4ccccc4C3=O)OC3=C(C(=O)OC4(CCCCC4)C3)[C@H]2O1,9.87% [at 8.59 µM] (inactive),
CCOC(=O)C1=C(C(=O)OCC)C(C(=O)OCC)N(S(=O)(=O)C(F)(F)F)c2ccccc21 (stereo not given),4.82% (inactive),
C[C@H](CO)NS(=O)(=O)c1ccc(Br)cc1F,10.2% (inactive),
O=C(Nc1cccc(C(=O)N2CCCC2)c1)c1ccccc1,18.3% (inactive),
COC(=O)CC1c2ccccc2C(Cc2ccc(OC)cc2)=C(C)N1C(=O)OC (stereo not given),0.314% [at 8.59 µM] (inactive) and -19% [at 8.59 µM] (inactive),
CCC(C)(C)N=C(NC#N)Nc1cccnc1,inactive,
CCCN(CCc1ccccc1)C1CCc2c(O)cccc2C1 (stereo not given),,35.5 µM (active)
c1ccc(CN2CCN(Cc3ccc4c(c3)CN(Cc3c[nH]c5ccccc35)CCO4)CC2)nc1,,10 µM (active)
CCCCOCC1CN(CCCC)S(=O)(=O)c2c(Oc3ccc(F)cc3)cccc2O1 (stereo not given),-22.2% (inactive),
C=C[C@](C)(O)CCC1C(=C)CCC2[C@@](C)(CO)CCC[C@@]12C (stereo not given in full),1.45% (inactive),
CCC(C(=O)OCCN(CC)CC)c1ccccc1 (stereo not given),2.21% (inactive),
CC(=O)N1CCN(Cc2cc(=O)oc3cc(C)ccc23)CC1,18.6% (inactive),
C[C@@H]1C[C@H]2CC[C@H](O2)[C@H](C)C(=O)O[C@@H](C)C[C@@H]2CC[C@@H](O2)[C@@H](C)C(=O)O[C@H](C)C[C@H]2CC[C@H](O2)[C@H](C)C(=O)O[C@@H](C)C[C@@H]2CC[C@@H](O2)[C@@H](C)C(=O)O1,,0.631 µM (active)
CC[N+]1(CCOC(=O)C(O)(c2ccccc2)c2ccccc2)CCCCC1,2.06% (inactive),
CC/C=C\C/C=C\C/C=C\C/C=C\C/C=C\C/C=C\CCC(=O)NC(C)C(=O)O (stereo not given),4.32% (inactive),
CCOC(=O)CN1C(=O)NC(CCc2ccccc2)C(C(C)=O)=C1C (stereo not given),3.64% [at 8.59 µM] (inactive),
C[C@H](CCC(=O)NCC(=O)O)[C@H]1CC[C@H]2[C@H]3[C@@H](C[C@@H](O)[C@]12C)[C@]1(C)CC[C@H](O)C[C@@H]1C[C@@H]3O,7.66% [at 17.8 µM] (inactive),
C#CCNc1ccc2c(c1)OC[C@@H](C)NS2(=O)=O,20.1% (inactive),
Nc1nc2nc(Cl)[nH]c2c(=O)[nH]1,7.94% (inactive),
C[C@@]12CC[C@H]3[C@@H](CC[C@]4(O)C[C@H](O)CC[C@@]34C=O)[C@]1(O)CC[C@@H]2C1=CC(=O)OC1,,1 µM (active)
COC(=O)C(C(=O)OC)[C@@H](NC=O)c1ccccc1,-11% (inactive),
COc1ccc(-c2nc3c(c4c2C[C@H](c2ccccc2)OC4)CN(C(=O)c2cccnc2)CC3)c(C)c1,29.8% [at 8.59 µM] (inactive),
COc1cccc([C@@H]2Oc3ccc(OC)cc3C(=O)[C@@H]2OC(=O)Nc2cc(OC)c(OC)c(OC)c2)c1,12.9% [at 8.59 µM] (inactive),
CC[C@H](C)[C@H](NC(=O)[C@H](CCCNC(=N)N)NC(=O)[C@H](CCCNC(=N)N)NC(=O)[C@H](CC(C)C)NC(=O)[C@H](Cc1ccccc1)NC(=O)CNC(=O)CNC(=O)[C@@H](N)Cc1ccc(O)cc1)C(=O)N[C@@H](CCCNC(=N)N)C(=O)N1CCC[C@H]1C(=O)N[C@@H](CCCCN)C(=O)N[C@@H](CC(C)C)C(=O)N[C@@H](CCCCN)C(=O)N[C@@H](Cc1c[nH]c2ccccc12)C(=O)N[C@@H](CC(=O)O)C(=O)N[C@@H](CC(N)=O)C(=O)N[C@@H](CCC(N)=O)C(=O)O,5.11% (inactive),

Compound,"activity change, negative = inhibition",Potency
CN1CCC(n2cnc(-c3ccc(F)cc3)c2-c2ccnc(N)n2)CC1,,17.7 µM (active)
Nc1ccc2c3c(cccc13)C(=O)NC2=O,17.5% (inactive),
C=CCN(Cc1ccc([N+](=O)[O-])cc1)S(=O)(=O)C=C,-5.13% (inactive),
CCN1C(=NCc2cc(OC)c(OC)c(OC)c2)NC(c2cccc(C(F)(F)F)c2)C(C(=O)OC)=C1C (stereo not given),12.8% [at 8.59 µM] (inactive),
COC(=O)CC=C[C@@H](C)[C@H](NC(=O)OCC(Cl)(Cl)Cl)c1ccccc1,0.224% [at 8.59 µM] (inactive),
CCCCN1CC(COCc2ccccc2)OCCS1(=O)=O (stereo not given),8.55% (inactive),
CC(C)(C)OC(=O)Nc1ccc(OCc2cn(CC(=O)c3ccc(O)cc3)nn2)cc1,17.5% (inactive),
CC1(C)O[C@@H](C(O)(c2ccccc2)c2ccccc2)[C@H](C(O)(c2ccccc2)c2ccccc2)O1,-19% [at 8.59 µM] (inactive),
C[C@@H]1C(c2ccc(F)cc2)=NN(c2ccc(Br)cc2)[C@H]1C(=O)N1CCOC1=O,-15% (inactive),
CO/N=C(\C(=O)N[C@@H]1C(=O)N2C(C(=O)O)=C(C[N+]3(C)CCCC3)CS[C@H]12)c1csc(N)n1,19.5% (inactive),
COCCN1C(=S)NC(c2cccc(F)c2)C(C(=O)OC)=C1C (stereo not given),20.9% [at 8.59 µM] (inactive),
CC(C)(C)OC(=O)N1CCC(C(=O)Nc2cccc(C(=O)NCCc3ccccc3)c2)CC1,27.7% (inactive),
CN1C(=O)CN2CCc3ccccc3C2c2cc(Cl)ccc21 (stereo not given),-3.29% (inactive),
O=C(C(=O)N1CCOc2ccc(CN3CCN(Cc4ccccn4)CC3)cc2C1)c1ccccc1,inactive,
C[C@@H](O)[C@@H]1NC(=O)[C@H](CCCCN)NC(=O)[C@H](Cc2c[nH]c3ccccc23)NC(=O)[C@H](Cc2ccccc2)NC(=O)[C@H](Cc2ccccc2)NC(=O)[C@H](CC(N)=O)NC(=O)[C@H](CCCCN)NC(=O)[C@@H](NC(=O)[C@@H]2CCCN2)CSSC[C@@H](C(=O)N[C@@H](CCCCN)C(=O)O)NC(=O)[C@H](CO)NC(=O)[C@H](CO)NC(=O)[C@H](Cc2ccccc2)NC1=O (H-PCKNFFWKTFSSCK-OH; disulfide 2-13),9.81% (inactive),
CC(C)NC[C@H](O)c1ccc2ccccc2c1,3.68% (inactive),
S=C(NCCCc1cnc[nH]1)NCCCN(Cc1ccc(Cl)c(Cl)c1)c1ccc(Br)cn1,,20 µM (active)
O=S1(=O)CC(N2CCC(Cc3ccccc3)CC2)CN1Cc1ccccc1 (stereo not given),2.7% (inactive),
COc1cccc([C@@H]2Oc3ccc(Br)cc3C(=O)[C@H]2OC(=O)NCCc2ccc(OC)c(OC)c2)c1,52.3% (inactive),
C=CCC(C)(O)c1ccco1 (stereo not given),inactive,
CCCCC[C@H](O)/C=C/[C@@H]1[C@@H](CC(=O)CCC(=O)O)[C@@H](O)C[C@H]1O,-3.98% (inactive),
COCOCCn1cc(CN2CCS(=O)(=O)N(Cc3ccc(-c4cccc(N(C)C)c4)cc3)C(CC(C)C)C2=O)nn1 (stereo not given),4.51% (inactive),
CCCCC/C=C\C/C=C\CCCCCCCCCC(N)=O,-10.4% (inactive),
C/C=C/C1=C(C(=O)O)N2C(=O)[C@@H](NC(=O)[C@H](N)c3ccc(O)cc3)[C@H]2SC1,33.3% (inactive),
COc1ccc2nccc(C(=O)O)c2c1,2.51% [at 17.8 µM] (inactive),

# — PubChem BioAssay AID720532 (National Center for Advancing Translational Sciences (NCATS), 2013)
